# From the supplement of paper PMC8728848
# Many of the other results were omitted from the sample, so the strongest signals are more common in it than they were.
# Legend:
# Assay in all cases: glycan array binding signal (z-score within array); higher = stronger binding
# Details in all cases: glycan notation: IUPAC condensed, linker removed
# [1] = target: Gal6S(b1-4)Glc6S
# Method in brief: (§1)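 The Consortium for Functional Glycomics database supplied 3228 glycan arrays, of which those lacking an available protein sequence were dropped. The binding signal, a within-array Z-score, was averaged across arrays of the same protein sequence and across linkers. Negative scores can be read as non-binding.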
# [2] = target: GalNAc(b1-4)GlcNAc(b1-2)Man
# Method in brief: as §1
# [3] = target: GalNAc(b1-4)GlcNAc6S
# Method in brief: as §1
# [4] = target: GlcA(b1-6)Gal
# Method in brief: as §1
# [5] = target: GlcNAc(b1-2)[GlcNAc(b1-4)]Man(a1-3)[GlcNAc(b1-4)][GlcNAc(b1-2)[GlcNAc(b1-6)]Man(a1-6)]Man(b1-4)GlcNAc(b1-4)[Fuc(a1-6)]GlcNAc
# Method in brief: as §1
# [6] = target: GlcNAc(b1-3)Gal(b1-4)GlcNAc(b1-2)Man(a1-3)[GlcNAc(b1-3)Gal(b1-4)GlcNAc(b1-2)Man(a1-6)]Man(b1-4)GlcNAc(b1-4)GlcNAc
# Method in brief: as §1
# [7] = target: GlcNAc(b1-3)Man
# Method in brief: as §1
# [8] = target: GlcNAc(b1-3)[GlcNAc(b1-4)][GlcNAc(b1-6)]GlcNAc
# Method in brief: as §1
# [9] = target: Man(a1-2)Man(a1-3)Man
# Method in brief: as §1
# [10] = target: Man(a1-3)[Man(a1-6)]Man(a1-6)[Man(a1-2)Man(a1-3)]Man(b1-4)GlcNAc(b1-4)GlcNAc
# Method in brief: as §1
# [11] = target: Neu5Ac(a2-3)Gal(b1-3)[Fuc(a1-4)]GlcNAc
# Method in brief: as §1
# [12] = target: Neu5Ac(a2-3)Gal(b1-4)GlcNAc(b1-2)Man(a1-3)[Neu5Ac(a2-3)Gal(b1-4)GlcNAc(b1-2)Man(a1-6)]Man(b1-4)GlcNAc(b1-4)GlcNAc
# Method in brief: as §1
# [13] = target: Neu5Ac(a2-3)Gal(b1-4)GlcNAc(b1-2)[Neu5Ac(a2-3)Gal(b1-4)GlcNAc(b1-4)]Man(a1-3)[GlcNAc(b1-4)][Neu5Ac(a2-3)Gal(b1-4)GlcNAc(b1-4)Man(a1-6)]Man(b1-4)GlcNAc(b1-4)GlcNAc
# Method in brief: as §1
# [14] = target: Neu5Ac(a2-3)Gal(b1-4)GlcNAc(b1-2)[Neu5Ac(a2-3)Gal(b1-4)GlcNAc(b1-6)]Man(a1-6)[Neu5Ac(a2-3)Gal(b1-4)GlcNAc(b1-2)Man(a1-3)]Man(b1-4)GlcNAc(b1-4)GlcNAc
# Method in brief: as §1
# [15] = target: Neu5Ac(a2-3)Gal(b1-4)GlcNAc(b1-3)Gal(b1-4)GlcNAc(b1-3)GalNAc
# Method in brief: as §1
# [16] = target: Neu5Ac(a2-3)Gal(b1-4)[Fuc(a1-3)]GlcNAc(b1-3)Gal
# Method in brief: as §1
# [17] = target: Neu5Ac(a2-3)Gal(b1-4)[Fuc(a1-3)]GlcNAc(b1-6)[Neu5Ac(a2-3)Gal(b1-3)]GalNAc
# Method in brief: as §1
# [18] = target: Neu5Ac(a2-3)GalNAc
# Method in brief: as §1
# [19] = target: Neu5Ac(a2-3)[GalNAc(b1-4)]Gal(b1-4)Glc
# Method in brief: as §1
# [20] = target: Neu5Ac(a2-6)Gal(b1-4)GlcNAc(b1-2)Man(a1-3)Man(b1-4)GlcNAc(b1-4)GlcNAc
# Method in brief: as §1
# [21] = target: Neu5Ac(a2-6)Gal(b1-4)GlcNAc(b1-2)Man(a1-3)[Neu5Ac(a2-6)Gal(b1-4)GlcNAc(b1-2)Man(a1-6)]Man(b1-4)GlcNAc(b1-4)[Fuc(a1-6)]GlcNAc
# Method in brief: as §1
# [22] = target: Neu5Ac(a2-6)Gal(b1-4)GlcNAc(b1-2)Man(a1-6)[GlcNAc(b1-2)Man(a1-3)]Man(b1-4)GlcNAc(b1-4)GlcNAc
# Method in brief: as §1
# [23] = target: Neu5Ac(a2-6)Gal(b1-4)GlcNAc(b1-2)Man(a1-6)[Man(a1-3)]Man(b1-4)GlcNAc(b1-4)GlcNAc
# Method in brief: as §1
# [24] = target: Neu5Ac(a2-6)Gal(b1-4)GlcNAc(b1-2)[Neu5Ac(a2-6)Gal(b1-4)GlcNAc(b1-4)]Man(a1-3)[GlcNAc(b1-4)][Neu5Ac(a2-6)Gal(b1-4)GlcNAc(b1-2)[Neu5Ac(a2-6)Gal(b1-4)GlcNAc(b1-6)]Man(a1-6)]Man(b1-4)GlcNAc(b1-4)GlcNAc
# Method in brief: as §1
# [25] = target: Neu5Ac(a2-6)Gal(b1-4)GlcNAc(b1-2)[Neu5Ac(a2-6)Gal(b1-4)GlcNAc(b1-6)]Man(a1-6)[Neu5Ac(a2-6)Gal(b1-4)GlcNAc(b1-2)Man(a1-3)][GlcNAc(b1-4)]Man(b1-4)GlcNAc(b1-4)GlcNAc
# Method in brief: as §1
# [26] = target: Neu5Ac(a2-6)Gal(b1-4)GlcNAc(b1-3)Gal(b1-4)GlcNAc(b1-3)Gal(b1-4)GlcNAc(b1-2)Man(a1-3)[Neu5Ac(a2-6)Gal(b1-4)GlcNAc(b1-3)Gal(b1-4)GlcNAc(b1-3)Gal(b1-4)GlcNAc(b1-2)Man(a1-6)]GalNAc
# Method in brief: as §1
# [27] = target: Neu5Gc(a2-6)GalNAc
# Method in brief: as §1
binder,measurement,setting,value
"Ovorubin (Pomacea canaliculata), J7I2T6 (protein) MFVATSLLLAIATLVVRASPHNYLIMDIEPPKSVSERDILNLLSPLQVKHSFRVTGSTRLLIVIRLDAQSYEKLDEITVPGKVEVIPAVNMADTMERCGVSWPRVELTDDNVTLFESESTLTDVTKEQLKAMLIGYGEHMSGLLQAHRFEYYQAAGATPHRHFVFVNSVPDEIEVFGREGVDIWGGPGEFVVKPQYVTRI",glycan array binding signal (z-score),[1],3.93
same,glycan array binding signal (z-score),[2],-0.618
same,glycan array binding signal (z-score),[3],-0.066
same,glycan array binding signal (z-score),[4],-0.181
same,glycan array binding signal (z-score),[5],-0.233
same,glycan array binding signal (z-score),[6],-0.39
same,glycan array binding signal (z-score),[7],-0.105
same,glycan array binding signal (z-score),[8],7.53
same,glycan array binding signal (z-score),[9],0.255
same,glycan array binding signal (z-score),[10],-0.9
same,glycan array binding signal (z-score),[11],-0.148
same,glycan array binding signal (z-score),[12],-0.45
same,glycan array binding signal (z-score),[13],-0.397
same,glycan array binding signal (z-score),[14],0.215
same,glycan array binding signal (z-score),[15],0.207
same,glycan array binding signal (z-score),[16],-1.06
same,glycan array binding signal (z-score),[17],-0.055
same,glycan array binding signal (z-score),[18],0.287
same,glycan array binding signal (z-score),[19],-0.336
same,glycan array binding signal (z-score),[20],0.036
same,glycan array binding signal (z-score),[21],-0.129
same,glycan array binding signal (z-score),[22],-0.738
same,glycan array binding signal (z-score),[23],-0.358
same,glycan array binding signal (z-score),[24],3.19
same,glycan array binding signal (z-score),[25],-0.646
same,glycan array binding signal (z-score),[26],3.06
same,glycan array binding signal (z-score),[27],0.691
